From PubChem BioAssay (NCI)
About 79,000 compounds went through this panel and 15% of them were active in at least one assay; those are over-represented in the sample as a whole. Values without a mark were called inactive. The source made the active and inactive calls. Rule as the data show it: active = growth inhibition above about 70%; inactive = the rest.

Experiments:
[1] = NCI Yeast Anticancer Drug Screen. Data for the mlh1 rad18 strain (AID 175); details: S. cerevisiae mlh1 rad18 strain growth inhibition; at 50.0 µM; active compounds read high
Method in brief: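 A repair-deficient yeast strain is exposed to test compound, and growth is scored relative to vehicle-treated controls.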

[2] = NCI Yeast Anticancer Drug Screen. Data for the rad50 strain (AID 155);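 also: 0% = growth of vehicle-only cultures of the same strain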; details: S. cerevisiae rad50 strain growth inhibition; at 50.0 µM; active compounds read high
Method in brief: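 Yeast carrying a defined DNA repair defect were exposed to test compounds, and growth was compared with vehicle-treated controls to give percent inhibition.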

[3] = NCI Yeast Anticancer Drug Screen. Data for the mec2-1 strain (AID 157); details: S. cerevisiae mec2-1 strain, at 50.0 µM, active compounds read high
Method in brief: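 Compounds were applied to mec2-1 yeast cells. Their growth was then compared with that of vehicle-treated cultures to give growth inhibition.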

[4] = NCI Yeast Anticancer Drug Screen. Data for the sgs1 mgt1 strain (AID 161);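 also: 0% = growth of cultures given vehicle only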; details: S. cerevisiae sgs1 mgt1 strain, at 50.0 µM, active compounds read high
Method in brief: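 Compounds are added to genetically altered yeast, and growth is compared with cultures given vehicle alone to give percent inhibition.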

[5] = NCI Yeast Anticancer Drug Screen. Data for the cln2 rad14 strain (AID 165);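 also: 0% = growth equal to vehicle treated cultures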; details: S. cerevisiae cln2 rad14 strain, at 50.0 µM, active compounds read high
Method in brief: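 Strain: cln2 rad14 yeast, altered in cell cycle control and DNA damage repair. Read-out: growth inhibition vs vehicle.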

[6] = NCI Yeast Anticancer Drug Screen. Data for the bub3 strain (AID 167); details: S. cerevisiae bub3 mutant strain, at 50.0 µM, active compounds read high
Method in brief: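 Compounds were applied to a genetically altered yeast strain carrying a cell-cycle control defect. Growth inhibition was scored against vehicle-treated controls.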

Structure (SMILES)	growth inhibition [1]	growth inhibition [2] [%]	growth inhibition [3] [%]	growth inhibition [4] [%]	growth inhibition [5] [%]	growth inhibition [6] [%]
CN(C)/N=C/c1ccccc1O	2.9%					
CC(=O)Nc1ccc(NC(C)=O)c2c1C(=O)c1ccccc1C2=O	23.9%					
CC(C)(N)COS(=O)(=O)O	-14.1%	-14.6	-14.1	-7.95	-6.9	9.25
C/C(=C\c1ccc([N+](=O)[O-])cc1)C(=O)O	47.5%	23.6	23.1	19.2	12.2	31.4
CC(C)=C(NC(=O)c1ccccc1)C(=O)O	12.9%	14.1	0.35	-5.25	22	-2.7
O=[N+]([O-])c1cccc(N=Nc2ccc(O)cc2O)c1	20.6%	30.6	-5.65	65.5	15.6	4.2
CCOC(=O)CCCS(C)(=O)=O	7.3%	-26.5	-19.6	-32	-17.9	-1.95
O=C(N/N=C\c1cc(Br)cc(Br)c1O)N/N=C/c1cc(Br)cc(Br)c1O	33.2%	41.4	10.2	43	21.9	39
O=P(O)(O)OCC(O)CO (stereo not given)	-10.5%	-4.6	-7.3	8.95	25.3	-22.1
Cc1cc2ccccc2c(O)c1C#N	48.9%	32.5	17.9	6.3	-4.3	1.3
COc1cc(CCN=Cc2ccccc2O)c([N+](=O)[O-])cc1OC	-2.35%	-3.6	-10.5	16.1	11.7	-7.05
C#Cc1cccc(NC(=O)c2ccc(Cl)cc2Cl)c1	15.7%	9.95	-9.7	26.6	24.2	25
COc1cc(-c2ccc(NC(=O)NC3CC3)c(OC)c2)ccc1NC(=O)NC1CC1	-25.8%	-26.9	-23.2	-24.1	3.15	-25.2
NCCCN	6.55%	8.9	-7.05	-11.1	-5.9	3.6
C=CCNc1nnc(C)s1	-5.35%	14.9	19.7	-21.6	-16.2	-15
O=S(=O)(Cc1ccccc1)c1ccccc1	23.9%	4.6	1.1	2.1	-0.8	-17.5
CC(C)COC(=O)COC(=O)OCCOCCOC(=O)OCC(=O)OCC(C)C	8.6%	36.5	-8.7	17.4	-26.9	26.1
CCOC(=O)c1[nH]c(C)c(C(C)=O)c1C	-8.15%	-0.45	-22.5	9	-10.5	-27
S=c1nn[nH]c2ccccc12	8.25%	17.4	22.6	8.6	8.1	7.8
Cc1cc(OCCO)cc(C)c1Cl	-12.3%	-20.9	-65.8	-16.4	2.35	-10.5
CN(C)CCN(C)CC(C)(C)C(=O)/C=C/c1ccc(Cl)cc1	31.8%	27.9	3	9	-2.65	19.7
NC(=O)N/N=C\c1ccco1	13.1%	26.1	-9.8	-13.3	-11.4	-14.3
CC(=O)c1cc2c(cc1F)C(C)(C)CCC2(C)C	-18.6%	-23.2	-30.4	-19.1	-32.5	-20.1

Structure (SMILES)	growth inhibition [1]	growth inhibition [2] [%]	growth inhibition [3] [%]	growth inhibition [4] [%]	growth inhibition [5] [%]	growth inhibition [6] [%]
CCCC(C)OCC(=O)O (stereo not given)	-7.1%	31.6	-3.4	1.55	4.35	-1.25
CCCCCCCCO	-13.2%	12.1	17.2	2.25	5.5	-20.4
CC1=CC(C)(C)NC(=S)N1c1ccc(S(=O)(=O)O)c2cccc(S(=O)(=O)O)c12	-33.1%	-4.8	-5.25	-13.1	-30.9	4.3
Cc1ccc(C)n1-c1ccsc1C(=O)NNC(=O)CCl	-3.85%	-13.8	-17.8	2.25	22.9	-14.5
CN(C)C(C)(C)CC(C)(C)C	26.6%	35.7	4	15.7	4.85	17.3
O=C(CCl)N1CCN(C/C=C/c2ccccc2)CC1	28.5%	8.15	-0.05	19.1	-3.95	39.9
CC(=O)/C(Cc1ccccc1)=N/O	2.15%	10.7	4.55	15.8	-4	-2.1
CC1=C(/C=C/C(C)=C/C=C/C(C)=C/CO)C(C)(C)CCC1	6.55%	14.8	4.45	-3.15	10.7	-42.2
O=[N+]([O-])c1ccc(N=Nc2ccccc2)cc1	14.8%	11.4	12.2	-1.1	21.2	-5.2
Cc1cc(C)c(CC(=O)O)c(C)c1	10.4%	30.5	6.3	16.9	12.3	4.3
COc1cc2c3cc1Oc1c(OC)c(OC)cc4c1C(Cc1ccc(O)c(c1)Oc1ccc(cc1)CC3N(C)CC2)N(C)CC4 (stereo not given)	-89.8%	1.05	0.55	0.65	6.9	8.1
CC(=O)Cc1cc(-c2cc(CC(C)=O)[nH]n2)n[nH]1	-5%	-45.1	-22.1	-24.1	-25.5	-5.45
CC(C)OC(=O)c1cc(NC(=S)OC(C)C)ccc1Cl	85.1% (active)	3.95	10.2	22.9	15.3	32.5
O=c1cc(-c2ccccc2)nc2cc(-c3ccco3)[nH]n12	-3.85%	-8.1	-14.7	-6.05	7.9	-2.6
O=C(O)C(c1ccccc1)C(O)c1ccccc1 (stereo not given)	-7.45%	5.35	-21.4	-22.7	-26.1	-30.4
COc1ccccc1N=Nc1c(O)ccc2cc(S(=O)(=O)O)ccc12	-13.2%	-14.7	6.9	6.75	9.95	-2.75
S=c1sc2ccccc2n1CN1CCCCC1	15.8%	7.7	14.8	45	10.6	25.3
CCCCCC(C)(CC(=O)O)CC(=O)O	-15.4%	-18.6	-15.3	-21.4	-27.8	0.7
c1cc[n+](C2c3ccccc3C([n+]3ccccc3)c3ccccc32)cc1 (stereo not given)	41.5%	25.2	18.8	16.9	-23.9	28
CC1SC(N)=NC1=O (stereo not given)	2.55%	12.8	-6.7	0.25	-2.15	-7.5
CCOC(=O)c1cc(/C=C/c2cccc(Cl)c2)on1	47.4%	57.2	27.6	25.9	26.1	8.1
Cc1cccc(C(=O)N(C(C)C)C(C)C)c1	-0.35%	-0.9	-4.95	-4.25	-50.8	26.2
